High-throughput results deposited in PubChem BioAssay by National Center for Advancing Translational Sciences (NCATS).
Shiga inhibitor: blocks Shiga toxin action in Vero cells | Vero cells, Shiga toxin protein synthesis inhibition reporter | inhibition, % at 38.7 µM | 9.2% of 290,000 active; in the data active = inhibition mostly above about 28%, no sharp cut-off; inactive = mostly below about 43%
CHX counter: affects cycloheximide protein synthesis inhibition readout, counter-screen; cell reporter, cycloheximide protein synthesis inhibition counterscreen; max response, %; 12% of 300,000 active; AID 2314; in the data active = max response mostly above about 13%, no sharp cut-off; inactive = mostly below about 14%; note: read at 38.3 µM for the half of the compounds with a filed dose
Pf growth 48h: P. falciparum growth inhibition at 48 hours (one generation). Potency, µM (titrated, usually from 28.7 µM), actives largely listed as inhibitors. 5.9% of 310,000 active. AID 504832. P. falciparum luciferase growth in erythrocytes, 48 h
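Read-out is firefly luciferase luminescence from an integrated reporter in P. falciparum, so falling signal marks reduced parasite growth. Infected erythrocytes were at 2% hematocrit and 0.1% parasitemia (final) in Albumax-supplemented RPMI 1640.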
HCMV inh: inhibitors of human cytomegalovirus; activity change, negative = inhibition, % at 57.5 µM; 4.5% of 410,000 active; HFF cells, HCMV-luciferase reporter, 72 h; hits give low values; in the data active = activity change below about -60%; inconclusive = no clear call, values can overlap the other calls; inactive = above about -39%
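Two compound doses tested in HFFs infected with HCMV-luciferase, MOI 1 PFU/cell, 72 h at 37C. Lysate luminescence read with OneGlo; data normalized against buffer-only and 10uM Salinomycin inhibitor controls.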
Pf growth 96h: P. falciparum growth inhibition at 96 hours. P. falciparum luciferase reporter growth, 96 h. Potency, µM (series often up to 28.7 µM), actives largely listed as inhibitors. 6.9% of 320,000 active. AID 504834
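Erythrocytes infected with luciferase-expressing P. falciparum were dispensed at 2% hematocrit and 0.05% parasitemia (final), then incubated with compounds 96 hours at 37 C in 5% CO2. Luminescence after detection reagent addition reported growth.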
A number is an active result; 0 = inactive; ? = inconclusive; - = no result shown; + = active, no number. Rows were chosen to be rich in hits. Some 20% of all compounds tested hit in one or more screens of this group. Unless noted, calls come from the whole dose curve; as a rule, active = well fitted inhibition curve with a large enough effect; inconclusive = small, poorly fitted or top-dose-only effect, or another doubt; inactive = no such curve, though single readings can be large or run the other way.

SMILES | Shiga inhibitor | CHX counter | Pf growth 48h | HCMV inh | Pf growth 96h
CCC1CCc2nc3sc(C(=O)Nc4cccc(C(F)(F)F)c4)c(N)c3cc2C1 (centres undefined) | - | - | - | 0 | -
Cc1ccc(F)cc1CNC(=O)c1cc(COc2ccc3ncccc3c2)on1 | 0 | 0 | 0 | -95.7 | ?
Cc1nn(C)c(C(=O)N/N=C/c2cccnc2)c1Br | 0 | 0 | 0 | 0 | ?
CN(C)S(=O)(=O)c1ccc2c(c1)c(=O)c(C(=O)N1CCOCC1)cn2C | 0 | 0 | - | 0 | 0
O=C(Cc1ccccc1)Nc1cccc(-c2nc3cccnc3s2)c1 | - | - | - | 0 | -
O=C(O)CCC(=O)NNc1nc2ccccc2nc1-c1ccccc1 | 0 | 0 | 0 | 0 | 0
Cc1cc2cc(C)c3nnc(SCC(=O)NCc4ccco4)n3c2cc1C | 0 | 0 | 0 | -79 | 0
CC(NC(=O)c1cccc(S(=O)(=O)N2CCN(C)CC2)c1)C1CC2CCC1C2 (centres undefined) | 0 | 0 | 0 | 0 | 0
CC#CCCCC(=O)Nc1ccccc1C(=O)O | 83 | 28 | 0 | 0 | 0
Cn1c(=O)c2c(c3ccccc31)OC(C)(C)CC2 | 0 | 0 | 0 | 0 | 0
O=C(CN1C(=O)NC2(CCCCC2)C1=O)NCCc1ccccc1 | - | - | - | 0 | -
O=C(CCSc1nc2ccccc2o1)N1CCOCC1 | 56 | 32 | 0 | 0 | 0
COc1cccc(N=Nc2c(N)[nH]n3c(=O)cc(-c4ccccc4)nc23)c1 | 0 | 0 | ? | 0 | ?
Cc1ccc(C(=O)N2CCn3c(nnc3C(=O)NCC3CC3)C2)cc1F | - | - | - | 0 | -
COc1ccccc1NC(=O)N1CCCC1C(=O)Nc1ccc(NC(C)=O)cc1 (centres undefined) | 0 | 0 | ? | 0 | ?
COc1ccccc1OCCCC(=O)Nc1nccs1 | 89.3 | 51.7 | 0 | 0 | 0
O=C(Nc1ccc(F)cc1)C(c1ccccc1)N1CCN(S(=O)(=O)c2ccc3ccccc3c2)CC1 (centres undefined) | 0 | 0 | 13.1µM | ? | 0
CCC(=O)Nc1nnc(SCC(=O)NC2CCCC2)s1 | 0 | 0 | 0 | 0 | 0
C/C(=N\NC(=O)CSc1nnc(C)s1)c1ccc(Cl)cc1 | 0 | 0 | 0 | 0 | ?
O=C(CC1C(=O)NCCN1Cc1ccc(F)cc1)NCCOc1cccnc1 (centres undefined) | 0 | 0 | 0 | 0 | ?
COc1ccc(NC(=O)COc2ccc(N(C)S(=O)(=O)c3ccc(C)cc3)cc2)cc1 | 0 | 0 | 0 | 0 | 0
Cc1cc(Br)ccc1OCc1nnc(-c2ccccc2)o1 | - | - | - | 0 | -
COc1cc(NC(=O)COc2cccc(C)c2C)ccc1NC(=O)c1ccco1 | 0 | 0 | 0 | 0 | ?
COc1cc(NC(=O)Cn2c(=O)nc(-c3ccccc3F)c3cc(Cl)ccc32)cc(OC)c1 | - | - | - | 0 | -
CCC(=O)N1CCC1(C)C(=O)Nc1cc(OC)ccc1OC (centres undefined) | - | - | - | 0 | -
SMILES | Shiga inhibitor | CHX counter | Pf growth 48h | HCMV inh | Pf growth 96h
CCN(CC(=O)Nc1c(F)cccc1F)C(=O)c1ccc(S(=O)(=O)N2CCC(C)CC2)cc1 | - | - | ? | 0 | 0
Cc1ccc(OCc2cc(C(=O)NCc3cn4ccccc4n3)no2)cc1C | 37.3 | 20.2 | 0 | ? | ?
CCN(Cc1ccncc1)C(=O)c1cc(COc2ccc(F)cc2F)on1 | 0 | 0 | 0 | 0 | ?
Cc1ccc(/C=C/C(=O)c2c(C)nc3ccccn23)cc1 | 70 | 39 | 0 | -88 | 0
CC(=O)c1cccc(NC(=O)COC(=O)c2n[nH]c3ccccc23)c1 | 102 | 19 | 0 | 0 | 0
Cc1ccccc1Cn1c(O)c(N=NC(=S)Nc2ccccc2F)c2ccccc21 | 0 | 0 | 1.47µM | ? | 0
CCOC(=O)c1cc2c(=O)n3cccc(C)c3nc2n(CC(C)C)c1=NC(=O)c1ccco1 | 0 | 0 | ? | 0 | 3.7µM
COc1ccc(-c2csc3ncnc(N4CCN(c5ccc(OC)cc5)CC4)c23)cc1 | 0 | 0 | ? | 0 | 13µM
Cc1cc(C)c2ccc3c(C)c(C)nc3c2[nH]1 | 0 | 0 | 3.7µM | ? | 0
Nc1c(Cl)nc(-c2ccccc2)nc1Cl | 0 | 14 | 0 | -72 | 0
O=C(CSc1ncc(-c2ccc(F)cc2)[nH]1)Nc1cccc(O)c1 | 0 | 0 | 0 | 0 | 0
O=C(NCC[C@H]1CC[C@H](NS(=O)(=O)c2ccc(F)cc2)[C@@H](CO)O1)c1ccc2c(c1)OCO2 | - | - | - | 0 | -
CCOC(=O)c1sc(N2C(=O)c3oc4ccc(F)cc4c(=O)c3C2c2cccc(OC)c2)nc1C (centres undefined) | - | - | - | 0 | -
CN(C)c1ccc(NC(=O)CC(NCc2cccnc2)C(=O)O)cc1 (centres undefined) | - | - | - | 0 | -
CCC(CC)C(=O)Nc1cccc(-c2nc3cccnc3s2)c1C | - | - | - | 0 | -
O=C(CSc1nc(-c2ccc(F)cc2)cc(C(F)(F)F)n1)NCc1cccs1 | 0 | 0 | 0 | 0 | 3.3µM
O=C(NNC(=O)C1CC=CCC1)c1ccccc1Br (centres undefined) | 0 | + | 0 | 0 | ?
COc1cccc(C2=NN(C(=O)c3ccco3)C(O)(C(F)(F)F)C2)c1 (centres undefined) | 0 | 0 | 4.15µM | 0 | 0
CCN(Cc1nc(-c2cccc(C)c2)no1)S(=O)(=O)c1ccc(C)cc1 | - | - | - | 0 | -
CCC(=O)N(CC)c1nc(-c2cc(OC)ccc2OC)cs1 | 0 | 0 | 12µM | ? | 0
CCCCSc1nc2sc3c(c2c(=O)n1-c1ccccc1C)CC(C)(C)OC3 | - | - | - | 0 | -
Cc1cccc(/C=c2\s/c(=C\C(=O)C(C)(C)C)[nH]c2=O)c1 | 0 | 23.0 | ? | 0 | 2.08µM
COc1ccc(C)cc1-n1nnnc1SCC(=O)c1ccc2c(c1)OCCO2 | 0 | 0 | 0 | 0 | 0
Cc1nn(-c2ccccn2)c(C)c1Oc1ccccc1O | 0 | 0 | - | 0 | 2.62µM
CNC(=O)C(=O)NCCN1CCN(S(=O)(=O)c2ccc3ccccc3c2)CC1 | 0 | 0 | 0 | 0 | 0
SMILES | Shiga inhibitor | CHX counter | Pf growth 48h | HCMV inh | Pf growth 96h
Cc1nc2ccc(NC(=S)N3CCCC3)cc2nc1C | 0 | 0 | 0 | 0 | ?
c1ccc(CNc2nc(-c3cccnc3)cs2)cc1 | 0 | 34 | ? | ? | 0
COc1ccc(C(=O)N[C@H](C(=O)Nc2ccc(OC)nc2)C(C)C)cc1 | 0 | 15 | 0 | 0 | -
C[C@H](NC(=O)OC(C)(C)C)C(=O)N/N=C/C1=Cc2ccccc2OC1 | 0 | 0 | 0 | -78 | 0
COc1ccc(C(=O)CSc2ccc(-c3ccccc3)nn2)cc1 | 0 | 0 | 0 | 0 | ?
CNC(=O)c1csc(-c2ccc(Cl)cc2)n1 | 46.7 | 38.4 | 0 | 0 | 0
O=C(CSc1nnc2ccc(-c3ccncc3)nn12)Nc1ccc(F)cc1 | - | - | 12µM | 0 | ?
CN1CCC2(CC1)Nc1nc(SCc3ccc(Cl)cc3)nn1C1=C2CN(C)CC1 | 0 | 0 | 3.3µM | 0 | 0
